# Measured values published in PubChem BioAssay.
# Calls of active or inactive are those of the source.
# Key:
# Albumin (Bos taurus) = Albumin (Bos taurus) (UniProt P02769); assay: compounds binding labelled BSA control protein – biochemical, small-molecule microarray, Alexa647 label, 635/667 nm fluorescence, artefact control for SMM control protein annotation, profiling panel (AID 1118); details: BSA-A647 binding, fluorescence 635 nm, higher = more signal;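 also: score merges 667 nm emission intensity and signal-to-noise per printed compound spot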
# [1] = probe aXIP binding to arrayed compounds – biochemical, NeuroSMM set, 635/667 nm fluorescence, primary screen (AID 1119); details: small-molecule microarray, higher = more signal, called active from +8 up or from −8 down;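 also: probe is the protein aXip251-270 applied at 1 µg/mL to compound-printed slides; binding of probe to printed compounds measured as 667 nm fluorescence plus signal to noise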
# [2] = probe aNOTCH3 binding on compound microarray – biochemical, small-molecule microarray, 635/667 nm fluorescence, primary screen (AID 1120); details: higher = more signal;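 also: probe is a biotin-tagged antibody raised against NOTCH3 rather than NOTCH3 protein; score merges spot fluorescence near 667 nm with spot signal to noise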
# [3] = probe aNOTCH2 binding on compound microarray – biochemical, small-molecule microarray, 635/667 nm fluorescence, primary screen (AID 1121); details: higher = more signal;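 also: score merges feature fluorescence read at 667 nm with its signal to noise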
# [4] = biological target: Carbonic anhydrase 2 (Homo sapiens) (UniProt P00918); assay: compounds binding carbonic anhydrase 2 – biochemical, small-molecule microarray, Alexa647-labelled CAII, profiling panel (AID 1122); details: CAII-A647 binding fluorescence, higher = more signal
# [5] = COS7 lysate on small-molecule microarray, probe aHis, 635 nm (AID 1123); details: COS7 cell lysate, fluorescence, higher = more signal;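 also: z-score combines 667nm fluorescence intensity with signal-to-noise per printed compound spot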
# [6] = probe aLAP1 signal on lysate-treated microarray – cell lysate, small-molecule microarray, COS7 lysate, primary screen (AID 1124); details: probe aLAP1, fluorescence, higher = more signal;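 also: lysate comes from COS7 cells expressing LAP1 and is applied at 0.3 µg/mL; score merges spot fluorescence near 667 nm with signal-to-noise over triplicate slides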
# Sam68 (KHDRBS1) = assay: compounds binding KHDRBS1 protein – biochemical, small-molecule microarray, 635 nm fluorescence, primary screen (AID 1125); details: higher = more signal;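 also: score merges 667 nm channel intensity with signal to noise over triplicate slides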
# [7] = test system: Chordin-like protein 2 (CHRDL2); assay: compounds binding chordin-like 2 – biochemical, small-molecule microarray, 635 nm fluorescence, primary screen (AID 1126); details: fluorescence 635 nm, higher = more signal;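 also: printed compound slides probed with Chrdl2 protein at 4 µg/mL for 1 h at 4 C; score merges 667 nm emission intensity with signal to noise over three replicate slides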
# [8] = biological target: Concanavalin-A (Canavalia ensiformis) (UniProt P02866); assay: compounds binding concanavalin A lectin – biochemical, small-molecule microarray, Alexa647 label, 635 nm, artefact control for SMM control protein annotation, primary screen (AID 1127); details: ConA-A647 binding fluorescence, higher = more signal;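 also: z combines 667 nm emission intensity with signal-to-noise across three replicate slides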
# [9] = compounds binding Alexa647 anti-His antibody – biochemical, small-molecule microarray, 635 nm fluorescence, artefact control for SMM control protein annotation, primary screen (AID 1128); details: higher = more signal;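 also: score merges feature fluorescence with signal-to-noise for each printed compound spot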
# [10] = test system: Human papillomavirus type 1a E7 protein (residues 1-88); assay: HPV1a E7 small-molecule binders, primary screen, biochemical, small-molecule microarray, residues 1-88, 635 nm (AID 1129); details: small-molecule microarray binding, fluorescence 635 nm; higher = more signal
# [11] = biological target: Focal adhesion kinase 1 (Homo sapiens) (UniProt Q05397); assay: PTK2 protein binding on printed compound slides – biochemical, small-molecule microarray, 635/667 nm fluorescence, BSA, DTT, primary screen (AID 1130); details: 635 nm fluorescence, higher = more signal;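 also: composite of spot emission at 667 nm and signal to noise over triplicate slides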
# [12] = test system: Fibrinogen (Alexa647-labelled); assay: Alexa647-fibrinogen binding to printed small molecules – biochemical, small-molecule microarray, 635/667 nm fluorescence, artefact control for SMM control-protein annotation, profiling panel (AID 1131); details: fibrinogen-A647 binding fluorescence, higher = more signal;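 also: z-score merges 667 nm fluorescence with per-spot signal-to-noise over triplicate slides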
# [13] = biological target: Follistatin (Homo sapiens) (UniProt P19883); assay: FST protein binding to printed compounds – biochemical, small-molecule microarray, 635/667 nm fluorescence, primary screen (AID 1132); details: 635 nm fluorescence, higher = more signal
# [14] = biological target: Fibroblast growth factor 2 (Homo sapiens) (UniProt P09038); assay: basic fibroblast growth factor binding to printed compounds – biochemical, small-molecule microarray, 635/667 nm fluorescence, primary screen (AID 1133); details: FGF2, fluorescence 635/667, higher = more signal
# [15] = JC-1 mitochondrial potential readout, lung cancer cells – cell-based, A549, JC-1 fluorescence, basal, 24 h, 100 nL, profiling panel (AID 1138); details: higher = more signal;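 also: A549 lung adenocarcinoma cells under basal conditions with no added stimulus; test concentration not given here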
# Lefty1 = Lefty1 protein binding to printed compounds – biochemical, small-molecule microarray, 635/667 nm fluorescence, primary screen (AID 1139); details: fluorescence 635/667, higher = more signal
# [16] = test system: wheat germ agglutinin (Triticum aestivum), Alexa647-labelled; assay: Alexa647-WGA lectin binding to printed small molecules – biochemical, small-molecule microarray, 635/667 nm fluorescence, artefact control for SMM control-protein annotation, profiling panel (AID 1140); details: WGA-A647 binding, 635 nm fluorescence, higher = more signal;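 also: score merges 667 nm feature emission with signal to noise over triplicate slides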
# [17] = biological target: Luciferin 4-monooxygenase (Photinus pyralis) (UniProt P08659); assay: inhibition of purified Photinus pyralis luciferase – biochemical, luminescence, purified enzyme, 2006 set, primary screen (AID 1141); details: purified firefly luciferase, SteadyGlo luminescence, 30 min; higher = more signal, called active from +8 up or from −8 down;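 also: cell-free assay with purified firefly luciferase at 100 ng per well in PBS; test concentration not given here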
# Chain of Luciferin 4-monooxygenase (Photinus pyralis) (P08659 whole entry, looked up): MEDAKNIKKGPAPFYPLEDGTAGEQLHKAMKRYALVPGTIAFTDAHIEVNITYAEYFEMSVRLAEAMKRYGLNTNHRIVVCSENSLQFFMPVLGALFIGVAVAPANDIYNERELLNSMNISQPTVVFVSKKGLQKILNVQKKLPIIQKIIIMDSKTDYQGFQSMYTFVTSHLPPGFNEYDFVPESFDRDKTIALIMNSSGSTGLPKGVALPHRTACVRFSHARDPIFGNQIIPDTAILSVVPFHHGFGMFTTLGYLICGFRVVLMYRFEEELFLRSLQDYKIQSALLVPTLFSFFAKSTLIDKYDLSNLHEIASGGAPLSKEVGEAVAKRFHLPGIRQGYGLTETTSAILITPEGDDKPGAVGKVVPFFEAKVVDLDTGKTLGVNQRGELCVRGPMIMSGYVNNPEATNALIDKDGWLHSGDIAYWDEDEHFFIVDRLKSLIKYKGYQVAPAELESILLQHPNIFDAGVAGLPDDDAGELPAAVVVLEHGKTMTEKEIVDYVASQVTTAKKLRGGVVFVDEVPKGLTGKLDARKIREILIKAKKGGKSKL
# Chain of Albumin (Bos taurus) (P02769 whole entry, looked up): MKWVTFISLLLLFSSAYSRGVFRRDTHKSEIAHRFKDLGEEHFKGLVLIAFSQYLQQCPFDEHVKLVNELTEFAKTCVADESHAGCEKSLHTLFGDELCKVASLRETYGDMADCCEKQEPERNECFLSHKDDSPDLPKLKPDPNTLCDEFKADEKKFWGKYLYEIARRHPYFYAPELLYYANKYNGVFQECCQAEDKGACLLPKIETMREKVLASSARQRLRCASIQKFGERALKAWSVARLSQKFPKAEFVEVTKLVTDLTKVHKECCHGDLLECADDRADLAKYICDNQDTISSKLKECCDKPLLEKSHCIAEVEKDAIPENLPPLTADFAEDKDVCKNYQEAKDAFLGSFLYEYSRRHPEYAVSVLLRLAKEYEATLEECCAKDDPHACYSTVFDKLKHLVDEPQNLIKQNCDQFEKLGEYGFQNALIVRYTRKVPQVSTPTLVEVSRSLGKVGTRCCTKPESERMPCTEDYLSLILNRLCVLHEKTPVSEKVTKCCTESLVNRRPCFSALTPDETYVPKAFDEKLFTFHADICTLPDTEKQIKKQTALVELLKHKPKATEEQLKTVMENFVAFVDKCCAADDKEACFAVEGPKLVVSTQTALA
# Chain of Concanavalin-A (Canavalia ensiformis) (P02866 whole entry, looked up): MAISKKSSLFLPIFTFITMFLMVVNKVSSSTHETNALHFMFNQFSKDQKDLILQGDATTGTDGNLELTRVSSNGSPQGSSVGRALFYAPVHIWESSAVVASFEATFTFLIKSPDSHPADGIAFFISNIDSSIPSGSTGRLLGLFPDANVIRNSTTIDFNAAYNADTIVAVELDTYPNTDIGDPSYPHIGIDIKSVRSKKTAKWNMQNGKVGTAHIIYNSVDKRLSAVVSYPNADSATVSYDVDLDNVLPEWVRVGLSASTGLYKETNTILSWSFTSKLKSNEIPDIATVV
# Chain of Fibroblast growth factor 2 (Homo sapiens) (P09038 whole entry, looked up): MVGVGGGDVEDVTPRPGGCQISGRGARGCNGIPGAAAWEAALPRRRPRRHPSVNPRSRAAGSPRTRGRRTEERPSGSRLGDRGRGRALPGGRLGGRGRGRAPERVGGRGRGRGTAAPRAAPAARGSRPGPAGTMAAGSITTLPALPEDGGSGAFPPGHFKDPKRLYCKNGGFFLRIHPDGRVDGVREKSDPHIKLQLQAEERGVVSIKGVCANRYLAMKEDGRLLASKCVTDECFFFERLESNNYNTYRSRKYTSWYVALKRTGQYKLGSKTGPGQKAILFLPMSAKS
# Chain of Follistatin (Homo sapiens) (P19883 whole entry, looked up): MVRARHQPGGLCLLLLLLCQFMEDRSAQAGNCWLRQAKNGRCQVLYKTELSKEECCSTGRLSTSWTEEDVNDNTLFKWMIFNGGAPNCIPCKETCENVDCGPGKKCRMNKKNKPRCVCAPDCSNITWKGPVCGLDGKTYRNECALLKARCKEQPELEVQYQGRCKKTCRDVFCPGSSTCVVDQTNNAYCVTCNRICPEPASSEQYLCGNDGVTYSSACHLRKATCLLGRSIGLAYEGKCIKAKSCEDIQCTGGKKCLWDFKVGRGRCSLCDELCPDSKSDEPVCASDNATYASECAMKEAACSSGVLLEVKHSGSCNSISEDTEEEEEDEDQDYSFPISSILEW
# Chain of Focal adhesion kinase 1 (Homo sapiens) (Q05397 whole entry, looked up): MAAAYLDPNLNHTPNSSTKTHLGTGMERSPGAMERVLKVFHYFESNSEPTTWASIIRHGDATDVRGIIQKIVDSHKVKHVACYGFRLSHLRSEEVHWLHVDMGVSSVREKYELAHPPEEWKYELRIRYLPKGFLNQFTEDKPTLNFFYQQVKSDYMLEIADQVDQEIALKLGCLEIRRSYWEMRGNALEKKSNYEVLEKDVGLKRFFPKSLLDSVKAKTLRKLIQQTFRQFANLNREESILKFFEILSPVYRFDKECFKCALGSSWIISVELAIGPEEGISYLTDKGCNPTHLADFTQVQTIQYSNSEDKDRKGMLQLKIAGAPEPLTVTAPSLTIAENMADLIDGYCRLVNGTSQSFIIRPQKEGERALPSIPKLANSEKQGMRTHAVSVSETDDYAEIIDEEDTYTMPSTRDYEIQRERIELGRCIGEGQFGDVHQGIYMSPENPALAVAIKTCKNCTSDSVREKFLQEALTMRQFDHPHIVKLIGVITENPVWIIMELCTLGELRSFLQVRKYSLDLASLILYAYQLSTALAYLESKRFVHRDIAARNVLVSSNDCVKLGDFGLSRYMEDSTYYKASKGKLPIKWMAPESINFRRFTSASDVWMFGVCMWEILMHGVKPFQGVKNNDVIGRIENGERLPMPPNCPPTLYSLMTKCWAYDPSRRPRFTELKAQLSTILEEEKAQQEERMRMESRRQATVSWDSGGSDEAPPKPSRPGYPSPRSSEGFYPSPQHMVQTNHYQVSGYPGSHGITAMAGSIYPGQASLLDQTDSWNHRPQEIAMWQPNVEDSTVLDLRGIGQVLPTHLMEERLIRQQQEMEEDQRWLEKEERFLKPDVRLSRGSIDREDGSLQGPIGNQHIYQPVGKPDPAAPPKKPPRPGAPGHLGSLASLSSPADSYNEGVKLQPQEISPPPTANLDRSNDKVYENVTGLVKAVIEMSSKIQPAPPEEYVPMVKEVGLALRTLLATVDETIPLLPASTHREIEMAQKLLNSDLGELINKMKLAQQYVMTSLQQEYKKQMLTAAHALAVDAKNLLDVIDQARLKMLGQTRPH
Compound,composite z-score (Albumin (Bos taurus)),composite Z-score [1],composite z-score [2],composite z-score [3],composite z-score [4],composite z-score [5],composite z-score [6],composite z-score (Sam68 (KHDRBS1)),composite z-score [7],composite z-score [8],composite z-score [9],composite z-score [10],composite z-score [11],composite z-score [12],composite z-score [13],composite z-score [14],z-score [15],composite z-score (Lefty1),composite z-score [16],z-score [17]
COc1ccc(CCNC(=O)[C@@]2(Sc3ccc(C)cc3)CC(=O)N(C3CCCCC3)[C@@H]2c2ccc(CO)cc2I)cc1,0.805,0.0371 (inactive),-0.0111,-0.0759,0.513,1.58,0.284,1.31,0.119,0.977,0.949,1.21,0.28,0.151,0.884,0.535,-0.0279,0.569,0.396,0.645 (inactive)
O=C(NCc1ccccc1)[C@@H]1c2ccccc2C(=O)N(CC23CC4CC(CC(C4)C2)C3)[C@H]1c1ccc(CO)cc1,0.438,1.23 (inactive),-0.274,-0.265,0.467,0.813,1.17,1.28,0.452,1.1,0.153,1.19,0.0304,0.937,1.17,1.43,0.705,0.884,0.31,-0.715 (inactive)
O=C1c2ccccc2[C@](Cc2ccccc2I)(C(=O)NC2CC2)[C@H](c2ccc(CO)cc2)N1C1CCCCC1,0.767,0.0542 (inactive),0.174,-0.0551,0.636,2.12,1.49,1.22,0.273,1.2,2.63,1.24,0.548,0.806,1.27,1.09,2.01,0.593,0.993,-0.912 (inactive)
CCCC[C@@H]1C[C@H]1[C@@H](NC(=O)c1ccco1)c1ccc(Cl)cc1,0.796,-0.0717 (inactive),0.193,-0.0164,0.637,1.99,0.65,1.33,-0.414,1.07,1.26,1.2,0.998,0.939,0.0863,-0.488,1.88,-0.406,1.21,1.17 (inactive)
[N-]=[N+]=NCc1ccccc1[C@H]1OC(c2ccc(OCCCO)cc2)=N[C@@]1(Cc1ccccc1)C(=O)NCc1ccccc1,0.882,-0.157 (inactive),0.0884,-0.283,0.448,2.88,0.444,1.26,0.547,0.824,0.517,1.17,0.365,0.954,1.13,0.0948,1.2,-0.352,0.468,-0.658 (inactive)
CCCC=C(CCC)[C@@H](NS(=O)(=O)c1cccs1)c1ccc(C(=O)OC)cc1,1.06,-0.227 (inactive),0.17,0.0592,0.748,2.94,0.157,1.32,-1.19,1.17,1.16,1.17,0.496,1.02,0.825,-0.186,-2.96,-0.3,1.17,0.917 (inactive)
COC(=O)[C@@]1(Cc2ccc(F)cc2)[C@@H]2[C@@H](CC(=O)[C@H]2CC(=O)C(=O)N(C)C)CN1C(=O)c1ccccc1,0.998,0.742 (inactive),0.245,-0.041,0.73,2.84,-0.171,1.34,-0.633,1.1,1.49,1.24,0.138,1.01,0.959,-0.213,0.432,-0.198,1.22,1.28 (inactive)
O=C1NCC(=O)N2[C@@H]1C[C@@H](C(=O)O)[C@H]2c1cccc(OCCO)c1,-0.175,10.2 (active),2.12,1.12,0.628,5.25,1.03,1.33,1.6,0.945,1.85,1.34,4.87,0.654,1.52,1.5,0.221,1.84,1.45,-0.707 (inactive)
COCCOC(=O)N1C(=O)[C@@]2(c3cc(C#CC4(O)CCCCCC4)ccc31)[C@H](c1ccc(O)cc1)N1[C@H](c3ccccc3)[C@H](c3ccccc3)OC(=O)[C@H]1[C@@H]2C(=O)Nc1nc2ccccc2s1,0.873,0.0656 (inactive),0.499,0.203,0.362,1.85,0.552,1.32,0.524,0.785,0.84,1.19,0.482,0.97,1.18,1.05,-1.85,0.562,0.227,-0.715 (inactive)
O=C(C1N=C(c2ccc(OCCCO)cc2)N(c2ccccc2)O1)N1CCOCC1 (stereo not given),0.709,0.0285 (inactive),0.237,-0.0843,0.557,1.54,0.255,1.32,-0.114,0.488,0.548,1.2,0.497,0.966,1.22,0.667,0.211,0.842,0.388,-12 (active)
C=CCN1C(=O)[C@]2(O[C@H](CCO)[C@@H]([Si](C)(C)c3ccc(OC)cc3)[C@@H]2C)c2cc(N3C(=O)c4cccc5cccc3c45)ccc21,0.634,-0.106 (inactive),-0.0377,-0.0956,0.542,0.808,0.0553,0.838,0.0493,0.795,0.987,0.98,1.05,0.541,0.644,0.65,-0.855,0.777,0.393,-0.225 (inactive)
